Where “and” joins values, the source holds several entries; their conditions need not be identical. Identical values can stand only once. Out of some 5,500 compounds screened, about 2,000 (36%) were called active. Inconclusive results (about 18%) are left out. The list shows a part of the results. A number with no mark means an inactive call. Rule as the data show it: active = normalized growth mostly below about 0.91 (no sharp cut-off); inconclusive = no clear call, values can overlap the other calls; inactive = mostly above about 0.92.
Assay: chemical genetic growth profiling, strain panel (AID 1159580);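 also: tested at 20 µM; growth read once vehicle control cultures reached saturation at 30 °C; 1 = growth at the plate median or of vehicle wells; lower values mean less growth of the strain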
Conditions: S. cerevisiae deletion strains, growth OD

CCc1ccc2c(O)c3c(cc2c1C(=O)OC)C(=O)c1c(O)ccc(O)c1C3=O
normalized growth (locus YAL013W, strain DEP1, hits give low values): 0.989 | normalized growth (locus YAL021C, strain ccr4, hits give low values): 0.963 | normalized growth (locus YAL026C, strain drs2, hits give low values): 0.915 | normalized growth (locus YAL030W, strain snc1, hits give low values): 0.992 | normalized growth (locus YBL061C, strain skt5, hits give low values): 0.975 | normalized growth (locus YBR009C, strain hhf1, hits give low values): 0.981 | normalized growth (locus YBR021W, strain FUR4, hits give low values): 1.02 | normalized growth (locus YBR023C, strain chs3, hits give low values): 0.975 | normalized growth (locus YBR171W, strain sec66, hits give low values): 0.97 | normalized growth (locus YBR229C, strain ROT2, hits give low values): 0.956 | normalized growth (locus YBR231C, strain swc5, hits give low values): 0.997 | normalized growth (locus YBR279W, strain paf1, hits give low values): 0.99 | normalized growth (locus YCL011C, strain gbp2, hits give low values): 0.984 | normalized growth (locus YCL016C, strain dcc1, hits give low values): 0.988 | normalized growth (locus YCL029C, strain bik1, hits give low values): 0.975 | normalized growth (locus YCL069W, strain vba3, hits give low values): 0.981 | normalized growth (locus YCR088W, strain abp1, hits give low values): 0.981 | normalized growth (locus YDL005C, strain med2, hits give low values): 0.997 | normalized growth (locus YDL035C, strain GPR1, hits give low values): 0.984 | normalized growth (locus YDL040C, strain nat1, hits give low values): 1 | normalized growth (locus YDL074C, strain BRE1, hits give low values): 1.03 | normalized growth (locus YDL101C, strain DUN1, hits give low values): 0.978 | normalized growth (locus YDL134C, strain PPH21, hits give low values): 0.964 | normalized growth (locus YDL185W, strain tfp1, hits give low values): 0.978 | normalized growth (locus YDL192W, strain arf1, hits give low values): 0.958 | normalized growth (locus YDR001C, strain nth1, hits give low values): 0.972 | normalized growth (locus YDR069C, strain doa4, hits give low values): 0.909 | normalized growth (locus YDR101C, strain arx1, hits give low values): 1.02 | normalized growth (locus YDR137W, strain rgp1, hits give low values): 0.91 | normalized growth (locus YDR159W, strain sac3, hits give low values): 0.944 | normalized growth (locus YDR162C, strain NBP2, hits give low values): 0.935 | normalized growth (locus YDR195W, strain ref2): 0.962 | normalized growth (locus YDR297W, strain sur2, hits give low values): 0.98 | normalized growth (locus YDR318W, strain mcm21, hits give low values): 0.951 | normalized growth (locus YDR334W, strain swr1, hits give low values): 0.923 | normalized growth (locus YDR335W, strain msn5, hits give low values): 0.971 | normalized growth (locus YDR388W, hits give low values): 0.978 | normalized growth (locus YDR392W, strain spt3, hits give low values): 0.926 | normalized growth (locus YDR502C, strain sam2, hits give low values): 0.974 | normalized growth (locus YEL003W, strain gim4, hits give low values): 0.996 | normalized growth (locus YEL037C, strain rad23, hits give low values): 0.977 | normalized growth (locus YEL061C, strain CIN8 (second series), hits give low values): 0.97 | normalized growth (locus YEL061C, strain CIN8, hits give low values): 0.978 | normalized growth (locus YER015W, strain faa2, hits give low values): 0.974 | normalized growth (locus YER016W, strain bim1, hits give low values): 0.986 | normalized growth (locus YER110C, hits give low values): 0.979 | normalized growth (locus YER111C, strain swi4, hits give low values): 0.927 | normalized growth (locus YER155C, strain BEM2 (second series), hits give low values): 0.909 | normalized growth (locus YER155C, strain BEM2, hits give low values): 1 | normalized growth (locus YER167W, strain BCK2, hits give low values): 0.987 | normalized growth (locus YFR010W, strain ubp6, hits give low values): 0.874 (active) | normalized growth (locus YGL078C, strain dbp3, hits give low values): 1.01 | normalized growth (locus YGL086W, strain mad1, hits give low values): 0.987 | normalized growth (locus YGL167C, strain pmr1, hits give low values): 0.979 | normalized growth (locus YGL173C, strain kem1, hits give low values): 0.972 | normalized growth (locus YGL227W, strain vid30, hits give low values): 1 | normalized growth (locus YGL240W, strain doc1, hits give low values): 0.978 | normalized growth (locus YGL248W, strain PDE1, hits give low values): 0.955 | normalized growth (locus YGL253W, strain hxk2, hits give low values): 0.982 | normalized growth (locus YGR135W, strain pre9, hits give low values): 0.94 | normalized growth (locus YGR252W, strain gcn5, hits give low values): 0.977 | normalized growth (locus YHR013C, strain ard1, hits give low values): 0.996 | normalized growth (locus YHR027C, strain rpn1, hits give low values): 0.994 | normalized growth (locus YHR030C, strain SLT2, hits give low values): 0.986 and 0.951 | normalized growth (locus YHR079C, strain IRE1 (second series), hits give low values): 0.997 | normalized growth (locus YHR079C, strain IRE1, hits give low values): 0.954 | normalized growth (locus YHR094C, strain hxt1, hits give low values): 0.978 | normalized growth (locus YHR129C, strain ARP1, hits give low values): 0.978 | normalized growth (locus YHR142W, strain chs7, hits give low values): 0.879 | normalized growth (locus YHR200W, strain rpn10, hits give low values): 0.963 | normalized growth (locus YIL066C, strain RNR3, hits give low values): 0.966 | normalized growth (locus YIL073C, strain SPO22, hits give low values): 1.03 | normalized growth (locus YIL125W, strain kgd1, hits give low values): 0.989 | normalized growth (locus YIR030C, strain dcg1, hits give low values): 0.998 | normalized growth (locus YJL092W, strain hpr5, hits give low values): 0.976 | normalized growth (locus YJL095W, strain BCK1 (second series), hits give low values): 0.973 | normalized growth (locus YJL095W, strain BCK1, hits give low values): 0.928 and 0.964 | normalized growth (locus YJL115W, strain asf1, hits give low values): 0.966 | normalized growth (locus YJL129C, strain trk1, hits give low values): 0.986 | normalized growth (locus YJL134W, strain LCB3, hits give low values): 0.99 | normalized growth (locus YJL154C, strain vps35, hits give low values): 0.987 | normalized growth (locus YJL164C, strain tpk1, hits give low values): 0.968 | normalized growth (locus YJL166W, strain qcr8, hits give low values): 0.961 | normalized growth (locus YJL168C, strain set2, hits give low values): 0.982 | normalized growth (locus YJL187C, strain SWE1 (second series), hits give low values): 0.959 | normalized growth (locus YJL187C, strain SWE1, hits give low values): 0.98 | normalized growth (locus YJR043C, strain POL32, hits give low values): 0.979

From PubChem BioAssay AID1159580 (chemical genetic matrix, 2015)
